Assay results reported in PubChem BioAssay (NCI).
This is part of a sample that, as a whole, favours compounds with a hit. Of some 83,000 tested, about 20% had one in any assay.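 How to read the values: 0–100, growth inhibition (40 = 60% inhibited); 0, no net growth; -100 to 0, cell death (-40 = 40% of starting cells died; -100 = all dead).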 Unmarked numbers belong to inactive results. Active and inactive are the calls of the source. Rule for the calls: active = growth percent below 10; inactive = the rest.

Legend:
Assay in all cases: NCI-60 one-dose screen, 48 h (100 = growth as untreated, 0 = no growth, -100 = all killed)
Details in all cases: 10 µM unless noted
SK-MEL-2 melanoma = system: SK-MEL-2 melanoma
EKVX NSCLC = system: EKVX NSCLC
SN12C renal = system: SN12C renal
UO-31 renal = system: UO-31 renal
TK-10 renal = system: TK-10 renal
ACHN renal = system: ACHN renal
CAKI-1 renal = system: CAKI-1 renal
A498 renal = system: A498 renal
CCRF-CEM leukemia = system: CCRF-CEM leukemia
MOLT-4 leukemia = system: MOLT-4 leukemia

Row | SMILES | growth (SK-MEL-2 melanoma) | growth (EKVX NSCLC) | growth (SN12C renal) | growth (UO-31 renal) | growth (TK-10 renal) | growth (ACHN renal) | growth (CAKI-1 renal) | growth (A498 renal) | growth (CCRF-CEM leukemia) | growth (MOLT-4 leukemia)
1 | COc1ccc2ncccc2c1Cc1c(OC)ccc2ncccc12 | 75.6% | 85.4% | 89.4% | 55.6% | 89.2% | 86.1% | 57.6% | 60.4% | 70.7% | 57.9%
2 | CCOC(=O)c1sc(NC(=O)COc2cccc(/C=C3\CCc4cc(OC)ccc4C3=O)c2)nc1C | 42.6% | 82.9% | 48.9% | 14% | 89.3% | 85.7% | 60.2% | 85.8% | -17.2% (active) | 7.22% (active)
3 | O=C(Nc1nc2ccc(OC(F)(F)F)cc2s1)c1ccc(F)cc1 | -22.6% (active) | 15.6% | 13.3% | -4.24% (active) | 21.8% | 7.56% (active) | 6.43% (active) | 16.4% | 32.1% | 13.8%
4 | COc1ccc(CNC(=O)c2c(C)n([O-])c3cc(F)c(F)cc3[n+]2=O)cc1 | 88.1% | 89.2% | 95.2% | -32.4% (active) | 102% | 98.7% | 152% | 95.1% | 90.8% | 97%
5 | O=C(COc1ccc(/C=C2\Oc3ccc4ccccc4c3C2=O)cc1)c1ccc([N+](=O)[O-])cc1 | 48.6% | 100% | 89.7% | 2.26% (active) | 117% | 107% | 101% | 103% | -17.2% (active) | 20.4%
6 | CCOC(=O)c1sc(NC(=O)COc2ccc(/C=C3\CCc4cc(OC)ccc4C3=O)cc2)nc1C | 62.3% | 90.6% | 86.2% | 14.5% | 115% | 103% | 76.7% | 76.6% | -62.6% (active) | 7.56% (active)
7 | COC(=O)c1cc2c(/C=C3/NC(=S)NC3=O)coc2n1C | 107% | 93.4% | 118% | 50% | 89.9% | 95.2% | 74.4% | 99.6% | 85.2% | 99.9%
8 | Nc1ccc(Oc2c(F)c(F)c(Oc3ccc(N)cc3)c(F)c2F)cc1 | 17.5% | 105% | 103% | 63.6% | 101% | 93.5% | 95.6% | 111% | 78.2% | 79.3%
9 | COc1ccc2c(c1)CC[C@@H]1[C@@H]2CC[C@]2(C)[C@@H](O)C(=O)C[C@@H]12 | 107% | 102% | 96.1% | 85.2% | 109% | 94.9% | 97.4% | 95.7% | 91.8% | 90.8%
10 | O=C(N/N=C/c1ccc(Cl)cc1Cl)c1ccccc1Nc1cccc(C(F)(F)F)c1 | 54.9% | -27.9% (active) | 53.3% | 25.7% | 106% | 35.9% | 55.5% | -7.44% (active) | 32.4% | 55.8%
11 | O=C1c2cccc(NCCN=Cc3ccccc3O)c2C(=O)c2c(NCCN=Cc3ccccc3O)cccc21 | 46.5% | 39.8% | 44.5% | -4.5% (active) | 22.5% | 15.4% | 27.6% | 50.7% | 3.44% (active) | 15%
12 | CCC(=O)Nc1cc2c(cc1Cl)-c1ccccc1C2 | 97.5% | 57.1% | 68.7% | 42.5% | 110% | 87.1% | 83.6% | 83.6% | 72.3% | 82.1%
13 | COc1ccc2cc(-c3nc4ccccc4[nH]3)c(=O)oc2c1 | 22.1% | 77.3% | 92.3% | 94.2% | 119% | 86.2% | 82.2% | 95.6% | 95.3% | 97.7%
14 | COc1c(O)cc2c(c1CC=C(C)C)OC(=O)c1c(cc(O)c(CC=C(C)C)c1O)O2 | 55.5% | 78.5% | 10.4% | 45.1% | 42% | 30.2% | 50.6% | 116% | 32.2% | 20.6%
15 | COc1ccc(CNC(=O)c2c(C)n([O-])c3ccc(OC)cc3[n+]2=O)cc1 | 102% | 87.8% | 108% | 21.9% | 104% | 111% | 230% | 104% | 100% | 103%
16 | Cc1ccc(C(=O)Cc2ccccc2)c(O)c1 | 101% | 99.4% | 94.8% | 86.4% | 104% | 102% | 95% | 79.3% | 112% | 92.3%
17 | O=C(COc1ccc(/C=C2\Oc3ccc4ccccc4c3C2=O)cc1)c1ccc(Cl)cc1 | 73.8% | 103% | 98.9% | 5.25% (active) | 114% | 107% | 98.8% | 155% | -26.9% (active) | 33.8%
18 | COc1ccc(C(=O)COc2cccc(/C=C3\CSc4ccc(Cl)cc4C3=O)c2)cc1 | 46.9% | 77.9% | 90.2% | 13.1% | 118% | 90.3% | 69.6% | 94.4% | -21.3% (active) | 7.34% (active)
19 | O=C1N=C(N2CCOCC2)S/C1=C\c1cn(-c2ccccc2)nc1-c1ccccc1 | 81.7% | 90% | 92.4% | 44.3% | 57.1% | 58.9% | 93.9% | 48% | 92.4% | 116%
20 | CCOC(=O)OCC(=O)[C@@]1(O)CC[C@H]2[C@@H]3CCC4=CC(=O)CC[C@]4(C)[C@H]3[C@@H](O)C[C@@]21C | 102% | 85.4% | 87.2% | 76.2% | 96.4% | 99.3% | 90.9% | 98.8% | 84.6% | 93.2%
21 | O=C(COc1cccc(/C=C2\Oc3ccc4ccccc4c3C2=O)c1)c1ccc([N+](=O)[O-])cc1 | 44.3% | 85.4% | 98.2% | -41.6% (active) | 99.9% | 98.4% | 69.3% | 108% | 35.7% | 32%
22 | CCOC1Oc2ccccc2C(=O)/C1=N/c1nccs1 (stereo not given) | 73.9% | 89.3% | 76.4% | 89.4% | 98.8% | 84.9% | 77.3% | 115% | 82.4% | 79.8%
23 | CCOC(=O)CNC(=O)C1(NC(=O)CNC(=O)OCc2ccccc2)CCCC1 | 107% | 99.4% | 93.8% | 98.6% | 102% | 103% | 95.2% | 102% | 102% | 106%
24 | COC(=O)N/N=C/c1coc2ccc(Cl)cc2c1=O | 68.5% | 85.4% | 88.1% | 84.1% | 120% | 91.6% | 81.8% | 111% | 90.7% | 84.2%
25 | CC1C(C)N(C(=O)CCl)c2ccccc2N1C(=O)CCl (stereo not given) | -40.9% (active) | -60% (active) | -26.6% (active) | -84.8% (active) | -87.4% (active) | -91.5% (active) | -79.7% (active) | -83.5% (active) | -34.6% (active) | -26.5% (active)
26 | CCN(CC)c1ccc(N=C2C=CC(=O)C=C2NC(C)=O)cc1 | 98.6% | 106% | 97.5% | 71% | 95.9% | 83.7% | 105% | 82.1% | 87.6% | 99.5%
27 | Cc1cc(=O)oc2cc(OCCn3c(C)nn(-c4ccc(Cl)cc4)c3=O)ccc12 | 3.55% (active) | 58.7% | 51.8% | 42.8% | 59.6% | 41.9% | 19.5% | 25.7% | 13.4% | 37.6%
